Experimental data as given in PubChem BioAssay.
“And” between values parts separate entries of the source, which are not always exact repeats. Identical values can stand only once. The source made the active and inactive calls.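 The calls were made as follows, unless noted: active = thallium flux through the channel raised or lowered by more than 3 SD from vehicle-only wells, actives on both sides; inactive = the rest.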

Key:
[1] = liver-stage malaria parasite growth inhibition, primary screen, cell-based, HepG2, luciferase luminescence, HepG2 viability (AID 624349; in the data active = parasite load remaining mostly below about 12%, no sharp cut-off; inactive = mostly above about 10%;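 also: 100% = mean of DMSO negative control wells on the same plate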); conditions: P. berghei liver stage in HepG2, luciferase luminescence, concentration not given here; parasite load remaining: stronger effect = lower value; viability: measured here: HepG2 viability without parasites
[2] = Cy5 fluorescence interference with SSB-bound oligo, artefact control for HCV NS3 helicase inhibitor project, biochemical, NIH Clinical Collection, E. coli SSB (AID 743268; call rule not given here)
[3] = system: Hepatitis C virus NS3 helicase; assay: HCV NS3 helicase inhibitors, primary screen, biochemical, fluorescence polarization, NIH Clinical Collection (AID 743270; call rule not given here); conditions: NS3 helicase binding to Cy5-dT15 DNA, stronger effect = higher value, concentration not given here
[4] = target: Single-stranded DNA-binding protein (Escherichia coli (strain K12)) (UniProt P0AGE0); assay: E. coli SSB displacement from DNA, counter-screen for HCV NS3 helicase inhibitor project, biochemical, fluorescence polarization, NIH Clinical Collection (AID 743271; in the data active = inhibition above about 28%); conditions: stronger effect = higher value, concentration not given here
[5] = fluorescence interference in NS3h assay format, artefact control for HCV NS3 helicase inhibitor project, biochemical, NIH Clinical Collection (AID 743272; call rule not given here;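 also: HCV NS3 helicase with a Cy5 labelled single stranded DNA probe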); conditions: fluorescence interference counterscreen, stronger effect = lower value
[6] = sensitizers of A549 cells to miR-34 induction, primary screen, imaging, A549 dox-inducible miR-34, nuclei and caspase counts (AID 1347080;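 active = compounds whose cell count with miR-34 switched on is under 0.7 times the count with it off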); conditions: A549 miR-34 inducible, Hoechst nuclei count, 48 h
[7] = survival rescue of mitochondrial mutant cells in low glucose, primary screen, MELAS cybrids, Rieske KO mouse fibroblasts, CellTiter-Glo (AID 1508586;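 active = mean z-score across replicates of 1.96 or higher in either the MELAS or the Rieske mutant cell line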;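 also: z relative to plate mean and SD of compound and empty wells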)
[8] = viability rescue of complex I mutant cybrids, primary screen, cell-based, galactose medium, ATP luminescence (AID 1645843;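 active = z-score of at least 1.8 in each of two replicates, scored against plate mean and spread of sample wells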;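 also: positive z means more ATP and so rescue of galactose-driven cybrid death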); conditions: complex I mutant cybrid cells, 72 h, stronger effect = higher value
F380Y = assay: modulators of BK channel variants, profiling panel, selectivity assay, cell-based, U2OS BacMam, thallium flux, beta subunits (AID 1259406); conditions: at 30 µM;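 also: initial slope of Thallos dye fluorescence rise after thallium is added; log ratio against the mean of 0.3% DMSO vehicle wells on the same plate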
F380Y/beta1 = assay: as above; conditions: at 30 µM
F380Y/beta2Delta = assay: as above; conditions: at 30 µM
F380Y/beta4 = assay: as above; conditions: at 30 µM
[9] = target: Calcium-activated potassium channel subunit alpha-1 (Homo sapiens) + Leucine-rich repeat-containing protein 26 (Homo sapiens) (UniProt Q12791+Q2I0M4); assay: as above; conditions: F380Y/Slo1WT/gamma1, at 30 µM
R275C = assay: as above; conditions: at 30 µM
R275C/beta1 = assay: as above; conditions: at 30 µM
R275C/beta2Delta = assay: as above; conditions: at 30 µM
R275C/beta4 = assay: as above; conditions: at 30 µM
R275C/Slo1WT/beta2 = assay: as above; conditions: at 30 µM
[10] = system: Neuropilin-2 / VEGF-C interaction (human); assay: inhibitors of NRP2–VEGF-C binding, biochemical, microplate binding format, z-score (AID 743281; call rule not given here); conditions: microplate NRP2/VEGF-C binding assay; stronger effect = lower value
[11] = modulation of C. elegans fzo-1 (AID 1259413; call rule not given here;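 also: fzo-1 mutant C. elegans worms in liquid wells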); conditions: C. elegans fzo-1 modulator screen, mean read-out; stronger effect = higher value
[12] = stronger effect = lower value, cell number ratio, induced over uninduced
[13] = measured here: relative caspase fold change +Dox/-Dox
[14] = measured here: total cells with miR-34 induction, stronger effect = lower value
[15] = measured here: total cells without miR-34 induction
[16] = MELAS cybrid survival, CellTiter-Glo 48 h, stronger effect = higher value
[17] = Rieske KO mouse fibroblast survival, CellTiter-Glo 72 h

Sequence of Calcium-activated potassium channel subunit alpha-1 (Homo sapiens) + Leucine-rich repeat-containing protein 26 (Homo sapiens) (Q2I0M4 whole entry, looked up, one chain of several): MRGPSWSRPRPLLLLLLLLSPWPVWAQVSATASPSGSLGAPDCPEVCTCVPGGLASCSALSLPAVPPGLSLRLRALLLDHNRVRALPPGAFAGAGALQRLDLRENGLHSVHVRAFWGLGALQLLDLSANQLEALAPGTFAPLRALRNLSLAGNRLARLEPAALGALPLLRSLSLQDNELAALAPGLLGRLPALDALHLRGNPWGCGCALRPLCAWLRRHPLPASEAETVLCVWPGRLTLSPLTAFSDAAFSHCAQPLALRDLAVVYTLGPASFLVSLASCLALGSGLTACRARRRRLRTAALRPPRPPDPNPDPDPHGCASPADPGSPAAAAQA

CCCc1nc(C(C)(C)O)c(C(=O)O)n1Cc1ccc(-c2ccccc2-c2nn[nH]n2)cc1
10600 and 9810: cell count [6, 15]
inactive: parasite load remaining [1] 103% | fluorescence ratio [2] 1.02 | inhibition [3] 1.19% | inhibition [4] -0.1% | fluorescence ratio [5] 0.93 | fold change [6, 12] 0.897 and 0.859 | z-score [7, 16] 0.347 | z-score [8] 0.54 and -0.09 | log fold change Tl+ flux (F380Y) -0.0187 | log fold change Tl+ flux (F380Y/beta1) 0.00703 | log fold change Tl+ flux (F380Y/beta2Delta) 0.0323 | log fold change Tl+ flux (F380Y/beta4) -0.0244 | log fold change Tl+ flux [9] 0.0466 | log fold change Tl+ flux (R275C) 0.0686 | log fold change Tl+ flux (R275C/beta1) 0.00561 | log fold change Tl+ flux (R275C/beta2Delta) 0.0191 | log fold change Tl+ flux (R275C/beta4) -0.0131 | log fold change Tl+ flux (R275C/Slo1WT/beta2) -0.0157
2.28 and 0.39: fold change [6, 13]
9480 and 8420: cell count [6, 14]
69%: viability [1]
-0.184: z-score [7, 17]

CC12CCC(=O)C=C1CCC1C2CCC2(C)C1CCC2(O)C(=O)CO (stereo not given)
inactive: parasite load remaining [1] 47.2% | fluorescence ratio [2] 0.91 | inhibition [3] -4.59% | inhibition [4] 1.18% | fluorescence ratio [5] 0.84 | z-score [10] -0.624 | mean signal [11] 241 | fold change [6, 12] 1.28 | z-score [8] 0.28 | log fold change Tl+ flux (F380Y) -0.0107 | log fold change Tl+ flux (F380Y/beta1) 0.000378 | log fold change Tl+ flux (F380Y/beta2Delta) 0.0311 | log fold change Tl+ flux (F380Y/beta4) 0.00388 | log fold change Tl+ flux [9] 0.0303 | log fold change Tl+ flux (R275C) 0.029 | log fold change Tl+ flux (R275C/beta1) -0.042 | log fold change Tl+ flux (R275C/beta2Delta) -0.0755 | log fold change Tl+ flux (R275C/beta4) -0.0135 | log fold change Tl+ flux (R275C/Slo1WT/beta2) -0.0119
7560: cell count [6, 14]
5920: cell count [6, 15]
63.5%: viability [1]
1.98: fold change [6, 13]

CO[C@H]1/C=C/O[C@@]2(C)Oc3c(C)c(O)c4c(O)c(c5c(c4c3C2=O)NC2(CCN(CC(C)C)CC2)N=5)=NC(=O)/C(C)=C\C=C\[C@H](C)[C@H](O)[C@@H](C)[C@@H](O)[C@@H](C)[C@H](OC(C)=O)[C@@H]1C
active: log fold change Tl+ flux (F380Y/beta2Delta) -0.104 | log fold change Tl+ flux (R275C) -0.198 | log fold change Tl+ flux (R275C/beta1) 0.128 | log fold change Tl+ flux (R275C/beta2Delta) -0.107
inactive: parasite load remaining [1] 23.3% | fold change [6, 12] 1.03 | z-score [7, 16] 1.35 | z-score [8] -1.49 | log fold change Tl+ flux (F380Y) 0.0411 | log fold change Tl+ flux (F380Y/beta1) -0.0629 | log fold change Tl+ flux (F380Y/beta4) -0.0899 | log fold change Tl+ flux [9] -0.055 | log fold change Tl+ flux (R275C/beta4) 0.00982 | log fold change Tl+ flux (R275C/Slo1WT/beta2) -0.0228
8270: cell count [6, 15]
8520: cell count [6, 14]
1.35: z-score [7, 17]
92.9%: viability [1]
1.58: fold change [6, 13]
